# aSyn 5UTR inh: 5' untranslated region of α-synuclein, MLPCN primary screen; 300,000 tested, 0.82% active; alpha-synuclein 5'UTR reporter, inhibitor activity; AID 1813; inhibition, % (tested at 7.5 µM); in the data active means inhibition above about 60%;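 further: H4 neuroglioblastoma cells stably carrying SNCA 5'UTR luciferase fusion; 0% = DMSO wells and 100% = positive control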
# KLF5 inh: suppresses KLF5 promoter-driven expression. DLD-1 KLF5 promoter-luciferase reporter, luminescence. 290,000 tested, 0.23% active. inhibition, % at 5 µM;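 active means inhibition above a per-plate limit of that plate's mean compound inhibition plus 3 SD, cut at about 60% in these data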;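 further: 0% = DMSO wells and 100% = LY294002 at 200 µM; higher means less KLF5 promoter-driven luciferase light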
# Ba/F3 V617F tox: lowers viability of Ba/F3 cells expressing EpoR and JAK2V617F | ATP luminescence | inhibition, % at 5.6 µM | 220,000 tested, 1.1% active | AID 1446;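 active means inhibition above the campaign mean plus 3 SD over all tested compounds, cut at about 24% in these data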;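 further: cytokine-independent growth of Ba/F3 cells driven by EpoR plus mutant JAK2; 0% = DMSO-treated cells and 100% = JAK inhibitor I control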
# APP 5UTR inh: APP translation inhibition; SH-SY5Y APP 5'UTR-luciferase reporter, luminescence; inhibition, % at 2 µM; 190,000 tested, 0.82% active;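 active means inhibition above a set limit, derived from the sample mean plus 3 SD, cut at about 45% in these data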
# BaF3 tox: parental Ba/F3 viability inhibition as JAK2V617F counter-screen; inhibition, % at 5.6 µM; CellTiter-Glo ATP luminescence; 220,000 tested, 1.1% active;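 active means inhibition above a per-campaign cutoff, the mean inhibition of all tested compounds plus 3 SD, cut at about 27% in these data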;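 further: 0% = DMSO wells and 100% = JAK Inhibitor I control wells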
# IEC-6 cytotox: IEC-6 cytotoxicity, counter-screen for KLF5 inhibitors; inhibition, % at 5 µM; 290,000 tested, 0.78% active; luminescence viability; in the data active means inhibition above about 22%;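 further: 0% = plate median of test compound wells and 100% = cytotoxic reference compound wells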
# * hit, by the source's call; . = no result given. An excerpt weighted towards active compounds, which were near 2.1% of everything screened.
SMILES,aSyn 5UTR inh,KLF5 inh,Ba/F3 V617F tox,APP 5UTR inh,BaF3 tox,IEC-6 cytotox
CC(Oc1ccccc1Cl)C(=O)Nc1ccc(S(=O)(=O)Nc2nccs2)cc1 (configuration not stated),20,.,.,.,.,.
CC(=O)N1CCN(c2ccccc2NC(=O)c2ccco2)CC1,4,-13,.,.,.,3
Cc1ccc(C(=O)Nc2nc(C)c(C(=O)Nc3ccc4c(c3)CCC4)s2)cc1,-23,-48,3,66*,9,16
COc1cccc2c1-c1c(O)cccc1C2=O,4,1,.,.,.,2
COc1ccc(C(=O)NCCc2nnc3ccc(SCC(=O)N4CCCCC4)nn23)cc1,19,-30,.,.,.,1
Cc1cc(NC(=O)c2cccc(Br)c2)n[nH]1,-141,.,.,.,.,.
Cc1c(C)c2ccc(OC(C)C(=O)NCc3ccccn3)cc2oc1=O (configuration not stated),-4,-36,.,.,.,4
Cc1ccc(S(=O)(=O)CC2CSc3nc4ccccc4n32)cc1 (configuration not stated),-13,42,58*,.,72*,10
CNc1cc(CSC)nc(SCc2ccc(Cl)cc2Cl)n1,49,-4,-1,-1,1,-1
CCOC(=O)c1[nH]c(C)c(C(=O)OCC(=O)N2CCc3ccccc32)c1C,33,-14,1,46*,5,0
CCCCOc1ncnc2c1[nH]c1ccccc12,-81,-23,0,-11,35*,4
CC1CCN(c2ccc(NC(=O)c3ccc([N+](=O)[O-])o3)cc2)CC1,44,.,.,.,.,.
COc1cc(OC)cc(C(=O)Nc2ccccc2-c2nnn(CC(=O)Nc3cc(C)on3)n2)c1,-19,-1,.,.,.,-3
O=C(OCc1ccccn1)c1ccc(COc2ccc3ccccc3c2)o1,-104,-129,-2,.,-11,1
COc1ccc(-n2c(C)cc(C(=O)CCl)c2C)cc1,65*,-53,3,44,0,-2
CN(C1=C(N2CCCCC2)C(=O)c2ccccc2C1=O)c1ccccc1,-32,-2,26*,-4,65*,-1
CCN(CC)CCNC(=O)c1cc2c(-c3ccc(Cl)cc3)nn(C)c2s1,-43,-12,3,9,8,9
Cc1ccc(CC(CC(=O)O)C(=O)NCc2ccccc2)cc1 (configuration not stated),11,-19,-2,.,7,2
CSc1nc(Oc2ccc3ccccc3c2)c2sccc2n1,82*,-4,-3,-13,-3,1
COc1cccc(C2=NCCc3cc4c(cc32)OCO4)c1OC,11,8,-1,-2,2,-9
CCCC(=O)NC(c1cccs1)c1cc(Cl)c2cccnc2c1O (configuration not stated),99*,-13,-2,44,-2,-1
C/C(=N\NC(=O)C(C)Oc1ccc([N+](=O)[O-])cc1)c1ccccn1 (configuration not stated),72*,21,2,63*,-1,12
CCc1ccc(N2CCN(S(=O)(=O)CC34CCC(CC3=O)C4(C)C)CC2)cc1 (configuration not stated),-20,-29,.,.,.,3
C/C(=N\NC(=O)c1cc(Br)ccc1O)c1ccccn1,49,-65,.,.,.,3
COc1ccc(-n2c(-c3ccccc3)cc3c2CCCC3=O)cc1,-7,-11,0,13,2,5
SMILES,aSyn 5UTR inh,KLF5 inh,Ba/F3 V617F tox,APP 5UTR inh,BaF3 tox,IEC-6 cytotox
CCOCc1nnc(NC(=O)c2ccc(OC)cc2)s1,-73,-66,-1,47*,-1,-4
C1CCCCCC(NCCN2CCNCC2)CCCCC1,-49,-32,80*,.,42*,9
COc1ccc2nc(NC(=O)c3ccc(NC(=O)C4CCCO4)cc3)sc2c1 (configuration not stated),-42,0,.,.,.,-6
CCOC(=O)c1cnc(Nc2nc3ccccc3o2)nc1C,86*,-110,1,-104,4,-2
CCCCCN(C(=O)CCC(=O)OCc1cccc(Br)c1)c1c(N)n(CCCC)c(=O)[nH]c1=O,11,.,.,.,.,.
C/C(=N\NC(=O)c1cccc(C)c1O)c1ccc(NC(=O)Cc2ccccc2)cc1,-74,-164,.,.,.,2
Nc1ccc(Oc2ccccc2-c2ccccc2)cc1,104*,.,.,.,.,.
Cc1nc(C(=O)NNC(=O)c2c(-c3c(Cl)cccc3Cl)noc2C)cs1,63*,6,-3,.,-2,17
CC1CCc2nc(/C(C#N)=C/c3ccncc3)sc2C1 (configuration not stated),-114,-9,0,-47,2,3
Cc1ccc(NC(=S)N(CCN(C)C)C(C)c2ccco2)cc1Cl (configuration not stated),-4,-42,27*,.,30*,-3
Cn1cccc/c1=N\c1cccc[n+]1C,9,-13,73*,.,63*,1
COCCCNC(=S)NNC(=O)C1CC1c1ccc(C(C)(C)C)cc1 (configuration not stated),-100,-21,7,-17,38*,-2
CCN1CCCC1CNC(=O)c1ccc2c(c1)NC(=O)/C(=C\c1ccc(C)cc1)S2 (configuration not stated),74*,5,.,.,.,-4
CCCCNC(=O)c1ccc(Cn2c(=S)[nH]c3c([nH]c4ccc(OC)cc43)c2=O)cc1,105*,-15,-1,7,7,-4
COc1ccc(C(=O)N=C2SC3CS(=O)(=O)CC3N2Cc2ccc(F)cc2)cc1 (configuration not stated),23,-4,.,.,.,0
Cc1coc2cc3oc(=O)c(CCC(=O)N4CCC(C(=O)O)(c5ccccc5)CC4)c(C)c3cc12,-17,-24,.,.,.,5
COc1ccc2cc(CN(CC3CCCO3)C(=O)Nc3ccccc3OC)c(=O)[nH]c2c1 (configuration not stated),66*,-11,4,19,3,7
FC(F)Sc1ccc(-n2cc(-c3ccccc3)[n+]3c2CCC3)cc1,-10,-11,60*,-17,69*,-2
O=C1NC(=Nc2ccccc2)SC1Cc1cccc(Cl)c1Cl (configuration not stated),5,-21,0,6,6,0
Cc1ccc(C(=O)NCc2ccccn2)cc1S(=O)(=O)N1CCCCC1,4,-13,.,.,.,1
COc1ccc(OC)c(NC(=O)COC(=O)CSc2ccc(Cl)cc2)c1,7,-20,-1,15,6,0
CCOc1ccc(OCc2ccc(C(=O)N/N=C(\C)c3ccccn3)cc2)cc1,64*,-118,5,78*,8,-2
CCc1n[nH]c(=S)n1/N=C/c1c(C)nn(-c2ccccc2)c1Cl,106*,-5,0,7,1,-3
C/C(=N\Nc1nc(-c2ccccc2O)nc2ccccc12)c1ccccc1,-91,-50,-2,-13,3,-4
O=C(OCC(F)(F)F)c1cccc(COc2ccc3ccccc3c2)c1,107*,-4,2,44,2,-1
CCN(CC)CCn1nc(C)nc1-c1ccccc1O,16,-24,-1,-7,4,-2
C[C@]12CCC(=O)CC1=CCC1C3CC=C(C#N)[C@@]3(C)CC[C@@]12O (some centres not stated),25,-18,.,.,.,-2
COc1ccc(/C=C2\SC(=S)N(CCCC(=O)NNC(=O)c3ccccc3O)C2=O)cc1,75*,-28,-3,65*,3,2

# Assay outcomes as filed in PubChem.
